Data as given in PubChem BioAssay (NCI).
About 83,000 compounds went through this panel and 20% of them were active in at least one assay; those are over-represented in the sample as a whole.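 The endpoint reported here, percent growth, reads 100 for growth as untreated, 0 for no net growth and -100 for all cells dead.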 Active and inactive are the calls of the source. Rule for the calls: active = growth percent below 10; inactive = the rest.

Tested on: MALME-3M melanoma
Assay: NCI-60 one-dose screen, 48 h (100 = growth as untreated, 0 = no growth, -100 = all killed)
Details: 10 µM unless noted

Compound | growth
CCOC(=O)C(=Cc1c(-c2ccccc2)[nH]c2ccccc12)C(=O)OCC | 95.5% (inactive)
COc1ccc(C2=NN(c3ccc(S(N)(=O)=O)cc3)C(c3ccc(Cl)cc3)C2)c(O)c1 (centres undefined) | 93.5% (inactive)
CCOC(=O)C1=C(C)n2nc(CC#N)c(C#N)c2NC1c1ccc(Cl)cc1 (centres undefined) | 87.4% (inactive)
CCOC(=O)c1sc(/N=C2\NC(=O)/C(=C/c3ccc(N4CCN(C)CC4)cc3)S2)nc1C | 99.7% (inactive)
CC(C)NS(=O)(=O)c1cccc(-c2ccc3c(=O)n(CCCN)c4c(c3c2)C(=O)c2ccccc2-4)c1 | 118% (inactive)
COc1cc2nc3c(=O)n(CCN(C)C)cnn3c(=O)c2cc1OC | 99.4% (inactive)
COc1ccc(/C(=N\O)c2cc(C)c(OC)c(C)c2)cc1O | 67% (inactive)
COc1cc(C2=NN(c3ccccc3)C(c3cccc(Nc4ccnc5cc(C(F)(F)F)ccc45)c3)C2)cc(OC)c1OC (centres undefined) | 92.1% (inactive)
Nc1c(C(=O)Nc2ccccn2)sc2nc3c(cc12)CCCC3 | 62.7% (inactive)
COc1ccc(-c2cc(-c3nnc(SCC(=O)Nc4ccc(C(C)=O)cc4)o3)c3ccccc3n2)cc1 | -52.7% (active)
Nc1c(C(=O)Nc2ccccn2)sc2nc3c(cc12)CCCCC3 | 73.1% (inactive)
Sc1cccc2cccnc12 | 10.9% (inactive)
C=CCn1c(SCC(=O)Nc2ccc(C(=O)/C=C/c3cc(OC)c(OC)c(OC)c3)cc2)nnc1-c1ccc(Cl)cc1 | 66.2% (inactive)
O=C(/C(=C\c1c(-c2ccccc2)[nH]c2ccccc12)S(=O)(=O)c1ccccc1)c1ccccc1 | 83.3% (inactive)
